Counter-ions that a name gives are not always drawn.
Experiments:
Details in all cases: 10 µM; exposure time 6 h
[1] = system: Danio rerio larvae (5 dpf); assay: difference in excitability vs DMSO (percentage points); higher = more excitable than DMSO
Outline: (§1)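 Wild-type zebrafish larvae at 5 dpf were kept in 96-well plates and exposed for 6 h to 100 µL egg water holding library compound at a final concentration of 10 µM. From 3 h into exposure, the plates were held at 28.5 ℃ and photographed every 6 s through a 3-h programme of moving lines and 100 ms, 400Hz tones. Each behaviour was scored by Z-LaP Tracker, a DeepLabCut model, and averaged over 48 larvae per compound. Every value gives the compound mean minus the vehicle control mean, in percentage points.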

[2] = system: Danio rerio larvae (5 dpf); assay: difference in startle response vs DMSO (percentage points); higher = stronger startle than DMSO
Outline: as §1

[3] = system: Danio rerio larvae (5 dpf); assay: difference in activity during first hour vs DMSO (percentage points); higher = more activity than DMSO
Outline: as §1

[4] = system: Danio rerio larvae (5 dpf); assay: difference in habituation to acoustic stimuli vs DMSO (percentage points); higher = more habituation than DMSO
Outline: as §1

[5] = system: Danio rerio larvae (5 dpf); assay: difference in combined optomotor response to red, green and blue moving lines vs DMSO (percentage points); higher = stronger optomotor response than DMSO
Outline: as §1

Row | Compound | difference in excitability [1] | difference in startle response [2] | difference in activity during first hour [3] | difference in habituation to acoustic stimuli [4] | difference [5]
1 | Cc1cccc(Nc2ccccc2C(=O)O)c1C [Mefenamic Acid] | 6.54 | -1.5 | -5.95 | -12.8 | -15.5
2 | COc1ccc2c(c1)c(CC(=O)O)c(C)n2C(=O)c1ccc(Cl)cc1 [Indomethacin] | -1.03 | 1.79 | 2.47 | 6.54 | 1.47
3 | CC1=C(C/C=C(\C)CCC[C@H](C)CCC[C@H](C)CCCC(C)C)C(=O)c2ccccc2C1=O [Vitamin K1] | -4.97 | 1.27 | 12.1 | -1.08 | 6.58
4 | NC(N)=Nc1nc(CSCC/C(N)=N/S(N)(=O)=O)cs1 [Famotidine] | -2.4 | -1.19 | -7.05 | 6.6 | -3.11
5 | CN1C(CCl)Nc2cc(Cl)c(S(N)(=O)=O)cc2S1(=O)=O (stereo not given) [Methyclothiazide] | 5.58 | 4.44 | -0.184 | 2 | -1.76
6 | CCCCCCCCCCC[C@@H](C[C@@H]1OC(=O)[C@H]1CCCCCC)OC(=O)[C@H](CC(C)C)NC=O [Orlistat] | 0.283 | 0.288 | 10.8 | 3.74 | 2.67
7 | CN1CCc2cccc3c2[C@H]1Cc1ccc(O)c(O)c1-3 [(-)-Apomorphine (hydrochloride hydrate)] | 19.8 | -2.6 | -20.1 | -5.47 | -13
8 | CC[C@H]1OC(=O)[C@H](C)[C@@H](O[C@H]2C[C@@](C)(OC)[C@@H](O)[C@H](C)O2)[C@H](C)[C@@H](O[C@@H]2O[C@H](C)C[C@H](N(C)C)[C@H]2O)[C@](C)(OC)C[C@@H](C)C(=O)[C@H](C)[C@@H](O)[C@]1(C)O [Clarithromycin] | 7.19 | 1.97 | 11.7 | -1.55 | 6.95
9 | C[C@]12CC[C@@H]3c4ccc(O)cc4C[C@@H](CCCCCCCCC[S+]([O-])CCCC(F)(F)C(F)(F)F)[C@H]3[C@@H]1CC[C@@H]2O (stereo not given in full) [Fulvestrant] | 1.25 | 0.684 | -0.447 | 1.81 | 1.43
10 | O=C(O)CCCCCCCC(=O)O [Azelaic Acid] | 1.68 | 4.07 | -2.89 | 4.6 | 6.08
11 | CC1=C(C(=O)O)N2C(=O)[C@@H](NC(=O)[C@H](N)c3ccc(O)cc3)[C@H]2SC1 [Cefadroxil (hydrate)] | 4.89 | -1.88 | 6.54 | -3.34 | 7.44
12 | CN(C)[C@@H]1C(O)=C(C(N)=O)C(=O)[C@@]2(O)C(O)=C3C(=O)c4c(O)cccc4[C@@](C)(O)[C@H]3C[C@@H]12 [Tetracycline (hydrochloride)] | 5.28 | 1.04 | 2.06 | -0.0493 | -5.79
13 | NNC(=O)c1ccncc1 [Isoniazid] | 6.63 | 4.93 | 12.7 | -2.52 | 6.66
14 | O=C(O)CCNC(=O)c1ccc(/N=N/c2ccc(O)c(C(=O)O)c2)cc1 [Balsalazide] | 4.51 | 9.09 | 15 | 1.8 | 4.25
15 | CN(C)CCCN1c2ccccc2CCc2ccc(Cl)cc21 [Clomipramine (hydrochloride)] | 0.766 | 1.97 | -14.9 | -3.04 | -3.76
16 | CC(C)CCCCC(=O)N[C@@H](CCNCS(=O)(=O)O)C(=O)N[C@H](C(=O)N[C@@H](CCNCS(=O)(=O)O)C(=O)N[C@H]1CCNC(=O)[C@H]([C@@H](C)O)NC(=O)[C@H](CCNCS(=O)(=O)O)NC(=O)[C@H](CCNCS(=O)(=O)O)NC(=O)[C@H](CC(C)C)NC(=O)[C@@H](CC(C)C)NC(=O)[C@H](CCNCS(=O)(=O)O)NC1=O)[C@@H](C)O.CC[C@@H](C)CCCCC(=O)N[C@@H](CCNCS(=O)(=O)O)C(=O)N[C@H](C(=O)N[C@@H](CCNCS(=O)(=O)O)C(=O)N[C@H]1CCNC(=O)[C@H]([C@@H](C)O)NC(=O)[C@H](CCNCS(=O)(=O)O)NC(=O)[C@H](CCNCS(=O)(=O)O)NC(=O)[C@H](CC(C)C)NC(=O)[C@@H](CC(C)C)NC(=O)[C@H](CCNCS(=O)(=O)O)NC1=O)[C@@H](C)O [Colistin Methanesulfonate (sodium salt)] | 20.4 | -4.76 | 4.65 | 0.808 | -2.32
17 | CCCc1nn(C)c2c(=O)[nH]c(-c3cc(S(=O)(=O)N4CCN(C)CC4)ccc3OCC)nc12 [Sildenafil Citrate] | 4.08 | -0.935 | -7.02 | -0.835 | 5.26
18 | Nc1ccn([C@@H]2O[C@H](CO)[C@@H](O)C2(F)F)c(=O)n1 [Gemcitabine] | -0.256 | -0.373 | -2.75 | -1.87 | 2.24
19 | OC(c1cc(C(F)(F)F)nc2c(C(F)(F)F)cccc12)C1CCCCN1 (stereo not given) [Mefloquine (hydrochloride)] | 20.8 | -3.76 | -1.02 | -0.417 | -0.0553
20 | COc1ccc(CCN(C)CCCC(C#N)(c2ccc(OC)c(OC)c2)C(C)C)cc1OC (stereo not given) [Verapamil (hydrochloride)] | 7.52 | -8.68 | -17.7 | -4.3 | -6.45
21 | CC(C)Cn1cnc2c(N)nc3ccccc3c21 [Imiquimod] | -4.08 | 8.27 | -15 | -2.3 | -3.49

Row | Compound | difference in excitability [1] | difference in startle response [2] | difference in activity during first hour [3] | difference in habituation to acoustic stimuli [4] | difference [5]
22 | COC(=O)c1ccc2c(c1)NC(=O)/C2=C(\Nc1ccc(N(C)C(=O)CN2CCN(C)CC2)cc1)c1ccccc1 | 16.7 | -5.51 | -11.1 | 1.6 | 3.92
23 | Cc1nc(Nc2ncc(C(=O)Nc3c(C)cccc3Cl)s2)cc(N2CCN(CCO)CC2)n1 [Dasatinib] | 11.4 | -1.6 | -4.95 | 1.58 | -0.962
24 | CCC(=O)NC[C@@H]1C[C@H]1c1cccc2c1CCO2 [Tasimelteon] | 25 | 6.9 | -17.9 | -3.17 | 11.5
25 | CCOC(=O)C1=C(C)NC(C)=C(C(=O)OC)C1c1cccc(Cl)c1Cl (racemic) [(±)-Felodipine] | 0.706 | -2.36 | -22.2 | -10.8 | -16.5
26 | CC[C@H](C)[C@H](N)C1=N[C@H](C(=O)N[C@@H](CC(C)C)C(=O)N[C@H](CCC(=O)[O-])C(=O)N[C@H](C(=O)N[C@H]2CCCCNC(=O)[C@H](CC(N)=O)NC(=O)[C@@H](CC(=O)[O-])NC(=O)[C@H](Cc3cnc[nH]3)NC(=O)[C@@H](Cc3ccccc3)NC(=O)[C@H]([C@@H](C)CC)NC(=O)[C@@H](CCCN)NC2=O)[C@@H](C)CC)CS1.[Zn+2] [Bacitracin (zinc)] | 20.6 | -4.52 | 30.1 | -11 | -7.98
27 | COc1cc2c(cc1Cc1cccc(Cl)c1F)c(=O)c(C(=O)O)cn2[C@H](CO)C(C)C [Elvitegravir] | 4.89 | -9.84 | 6.05 | 0.943 | -4.56
28 | O=c1[nH]c2ccccc2n1CCN1CCN(c2cccc(C(F)(F)F)c2)CC1 [Flibanserin] | 17.7 | 11.6 | 9.81 | -4.3 | -0.569
29 | O=C(O)CSc1nnc(Br)n1-c1ccc(C2CC2)c2ccccc12 [Lesinurad] | 1.61 | 2.63 | 12.5 | -0.00375 | 2.41
30 | Nc1ccn(C[C@@H](CO)OCP(=O)(O)O)c(=O)n1 [Cidofovir] | -2.11 | -1.31 | -7.68 | -3.35 | -5.67
31 | CCC(=O)NCC[C@@H]1CCc2ccc3c(c21)CCO3 [Ramelteon] | 33 | 0.219 | -13.3 | -1.29 | 6.65
32 | CC=CC(=O)N(CC)c1ccccc1C [Crotamiton] | 0.486 | 3.97 | -3.58 | 4.95 | -3.13
33 | CNCC[C@H](Oc1cccc2ccccc12)c1cccs1 [(S)-Duloxetine (hydrochloride)] | 4.76 | -1.86 | -21 | -3.34 | -11.3
34 | CCN(CC)CC(=O)Nc1c(C)cccc1C [Lidocaine] | 4.55 | -4.05 | 10.3 | -4.04 | 1.72
35 | Nc1nc(=O)c2c([nH]1)NC[C@H](CNc1ccc(C(=O)N[C@@H](CCC(=O)O)C(=O)O)cc1)N2C=O [L-Folinic Acid (calcium salt)] | -3.02 | -0.777 | -9.87 | -0.456 | -0.774
36 | CC1=Nc2ccc(Cl)cc2S(=O)(=O)N1 [Diazoxide] | -4.99 | 1.05 | 4.03 | -3.84 | 5.23
37 | Nc1nc(O)c2ncn(CCC(CO)CO)c2n1 [Penciclovir] | 7.86 | 12.1 | 13.9 | -1.73 | 11.3
38 | C=CC1=C(C(=O)O)N2C(=O)[C@@H](NC(=O)/C(=N\O)c3csc(N)n3)[C@H]2SC1 [Cefdinir] | 6.83 | 5.77 | 6.72 | -1.11 | 4.15
39 | Cc1ccc(C)c(OCCCC(C)(C)C(=O)O)c1 [Gemfibrozil] | 14.3 | -10.7 | -1.6 | -4.26 | 4.28
40 | Cc1ccccc1N1C(=O)c2cc(S(N)(=O)=O)c(Cl)cc2NC1C (stereo not given) [Metolazone] | 5.2 | 4.85 | -12.7 | 0.578 | 1.31
41 | NCC(=O)CCC(=O)O [5-Aminolevulinic Acid (hydrochloride)] | 11.2 | 1.8 | 1.6 | -2.9 | 2.93
